Bioassay records: PubChem, National Center for Advancing Translational Sciences (NCATS)
Tau fibril ThT – inhibitors of human tau fibril formation, thioflavin T binding. recombinant tau K18 P301L, heparin-induced fibrillization, ThT fluorescence. Potency, µM (top dose mostly 57.4 µM), for the others: at the top dose activity, negative = inhibition, actives largely listed as inhibitors. 270,000 tested, 2.1% active. AID 1460; further: nearly all actives have a fitted effect of over 55% in size
Target sequence (P10636 561-689 P618L limits assumed): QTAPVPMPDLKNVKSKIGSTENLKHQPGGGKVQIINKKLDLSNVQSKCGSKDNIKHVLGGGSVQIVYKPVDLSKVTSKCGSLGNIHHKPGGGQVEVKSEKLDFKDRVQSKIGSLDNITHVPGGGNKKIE
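Heparin-induced (20 uM) aggregation of recombinant human K18 P301L tau, 15 uM unlabeled with 0.24 uM labeled, pH 7 acetate buffer, 6 hr at 37 C with compound. Fibrils quantified by 30 uM ThT fluorescence after 1 hr ambient incubation.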
Tau fibril FP – tau fibrillization inhibition (FP) | P10636 | K18 P301L tau heparin fibrillization, Alexa594 FP, 6 h | Potency, µM (highest dose often 57.7 µM), for inactives: at the highest dose activity, negative = inhibition, hits mostly inhibitors | 280,000 tested, 0.39% active | AID 1468; further: nearly all actives have a fitted effect of over 55% in size
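K18 P301L tau (15 uM unlabeled/0.24 uM Alexa 594-labeled, final) + compound + heparin 20 uM final; 100 mM NaOAc pH 7; 6 hr 37 C; ThT 30 uM final added, 1 hr RT; FP ex 555/em 632 nm.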
TexasRed fluor – alters Texas Red total fluorescence, flagging assay interference | AID 1479 | TRb/SRC2 Texas Red total fluorescence interference | 280,000 tested, 0.29% active | Potency, µM (top dose mostly 106 µM), without a hit: at the highest dose fluorescence change, negative = quenching; active means well fitted curve in either direction with a large enough effect; inconclusive means small, poorly fitted or top-dose-only effect
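Human TRβ ligand-binding domain (0.6 uM) and Texas Red SRC2 peptide (20 nM) in Tris buffer with 1 uM T3 and 5% DMSO were incubated with pinned compound for 5 hr at ambient temperature. Total fluorescence was computed as S + 2P (555/632 nm).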
Tau fluor cs – counter-screen for tau fibril formation inhibitors | tau K18 P301L Alexa594 fluorescence, heparin fibrillization | 280,000 tested, 0.93% active | Potency, µM (doses to about 57.7 µM), for the others: top-dose activity change, negative = decrease | AID 1463; further: nearly all actives have a fitted effect of over 55% in size
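Human tau K18 P301L (15 uM unlabeled, 0.24 uM Alexa 594-labeled) in 100 mM sodium acetate pH 7 with 20 uM heparin, 6 hr at 37 C. ThT 30 uM added, 1 hr ambient; Alexa 594 FP and total fluorescence read at 555/632 nm.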
TRb-SRC2 inh – TRbeta-SRC2 interaction inhibition | Potency, µM (highest dose often 106 µM), inactives show at the highest dose activity change, negative = inhibition, usual class: inhibitors | P10828 | 280,000 tested, 0.065% active | TRbeta-SRC2 peptide binding, fluorescence polarization; receptor liganded with 1 µM T3;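 further: plate controls were bound peptide for no effect and peptide without receptor for full effect; nearly all actives have a fitted effect of over 50% in size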
Target sequence (P10828 whole entry, looked up): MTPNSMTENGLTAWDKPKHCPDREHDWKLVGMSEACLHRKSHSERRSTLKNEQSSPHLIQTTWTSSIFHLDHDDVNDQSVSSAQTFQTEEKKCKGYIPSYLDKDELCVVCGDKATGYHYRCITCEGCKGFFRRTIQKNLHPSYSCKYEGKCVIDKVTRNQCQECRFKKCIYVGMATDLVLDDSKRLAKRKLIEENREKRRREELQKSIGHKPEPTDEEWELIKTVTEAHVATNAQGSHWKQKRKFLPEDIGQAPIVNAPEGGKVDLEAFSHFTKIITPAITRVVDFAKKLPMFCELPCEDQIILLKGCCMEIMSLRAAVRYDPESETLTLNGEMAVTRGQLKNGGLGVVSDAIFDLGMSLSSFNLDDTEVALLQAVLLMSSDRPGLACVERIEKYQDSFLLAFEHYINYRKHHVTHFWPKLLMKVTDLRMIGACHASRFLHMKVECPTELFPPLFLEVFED
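Each compound concentration gave % activity, normalized to unbound and bound Texas Red SRC2 controls, from polarization read after 5 hr ambient incubation with T3-loaded human TRb LBD.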
Starred values were filed as active, the others as inactive; u = inconclusive; x = not tested or not shown; [ ] = dose if it differs, or a comment. Hits are enriched below; roughly 3.1% of the tested compounds scored in any of these assays. Unless noted, the call rests on the fitted dose curve; in most records, active means well fitted curve in the direction sought with a large enough effect; inconclusive means small, poorly fitted or top-dose-only effect, or another doubt; inactive means no such curve, though single readings can be large; an effect the other way counts as inactive or inconclusive. Unless noted, on the % scale 0 is the no-effect control and ±100 the full control effect; potency means the concentration at half of the fitted maximal effect.

SMILES | Tau fibril ThT | Tau fibril FP | TexasRed fluor | Tau fluor cs | TRb-SRC2 inh
CCN(c1ccccc1)S(=O)(=O)c1ccc2[nH]cc(C(=O)NCCOC)c(=O)c2c1 | 8.4% | u | 1.7% | -15.2% | -12.7%
CCOC(=O)c1c(NC(C)=O)sc2c1CCC(C=O)=C2Sc1ccccc1 | 14.1µM* | u | -6.0% | u | -4.9%
O=C(O)c1ccc2cc(-c3ccc(O)c(C45CC6CC(CC(C6)C4)C5)c3)ccc2c1 | 28.2µM* | u | -5.1% | u | 13.9%
Cc1cc(C)cc(NC2=C(c3ccccc3)C(=O)c3ccccc32)c1 | u | 4.5% | -4.6% | 7.94µM*[quencher] | -4.1%
COc1cc(C2C(=O)N(C3CCCCCC3)CC(=O)N2CCc2ccccc2)ccc1OC(C)C (stereo not given) | -9.3% | 5.0% | -0.3% | -11.7% | -4.3%
Cc1[nH]c2ccccc2c1C(=O)C(=O)N1CC=C(c2ccccc2)CC1 | 2.9% | 2.8% | -2.4% | -1.7% | -0.4%
O=C(NCCC1=CCCCC1)c1ccc2c(c1)N(Cc1cccc(Cl)c1)C(=O)c1ccccc1S2=O (stereo not given) | -0.9% | -4.9% | 1.6% | -7.7% | 5.4%
N#CC1=C(N)N=C(SCc2ccccc2)C(C(N)=O)C12CCCCC2 (stereo not given) | -9.3% | 9.6% | -0.6% | 0.8% | -14.2%
COc1cc(OC)cc(C(=O)Nc2cc3c(cc2N2CCOCC2)n(C)c(=O)n3C)c1 | -14.8% | 7.1% | -1.8% | -15.2% | -5.1%
O=C1CCCC(O)=C1N=Nc1c(Cl)cc(C(F)(F)F)cc1Cl | u | -1.2% | 28.2µM*[fluorescent] | -17.4% | 1.41µM*
CC1=NN(c2ccc(C)c(C)c2)C(=O)/C1=C\C=C\c1ccc([N+](=O)[O-])o1 | 25.1µM* | u | -19.7% | u | 2.6%
COc1ccc(N=N/C(=C\O)C(=O)c2ccco2)cc1 | 8.91µM* | 4.4% | -5.5% | u | -6.0%
Cc1ccc(Nc2nc3ccccc3c3nncn23)cc1C | u | u | -0.6% | u | -5.9%
COCCN1CCc2[nH]c(=S)[nH]c(=O)c2C1 | -8.5% | 0.8% | -37.6% | -6.2% | 0.0%
Cc1ccc(C)c(CN2C(=O)c3ccccc3S(=O)(=O)c3ccc(C(=O)N4CCOCC4)cc32)c1 | -12.4% | 1.7% | 2.82µM*[quencher] | -24.7% | -30.2%
Cc1ccc(NCC(O)C(O)C(O)CO)c(N=Nc2ccccc2)c1C (stereo not given) | 2.51µM* | 9.7% | -1.4% | 12.6µM*[quencher] | 1.7%
CC(C)(C)c1ccc(C(=O)NC(=S)Nc2ccc(N3CCOCC3)cc2)cc1 | u | 2.5% | 1.6% | -23.7% | -12.6%
CCN(CC)c1cc(C)c2cc(NC(=O)c3cccc(F)c3)ccc2n1 | u | 16.1% | 0.2% | 31.6µM*[quencher] | -1.7%
CN1CCN(Cc2c(O)ccc3occ(C(=O)c4ccccc4)c23)CC1 | -11.0% | 14.1% | -1.6% | 2.0% | 7.4%
COc1ccc(C(=O)C2CCCN(C(=O)CCc3scnc3C)C2)c(C)c1 (stereo not given) | 28.2µM* | -49.4% | -4.9% | -30.2% | u
O=C(Nc1ccc(F)cc1)Nc1csc2c1CCCC2 | u | -15.6% | -1.1% | 7.08µM*[quencher] | 3.5%
COc1cccc(CNC(=O)c2cccn2-c2nnc(N3CCCC3)s2)c1 | 1.9% | -4.3% | -0.8% | -2.7% | -4.5%
CC(C)COC(=O)/C(C#N)=C\c1ccc(-c2ccccc2Cl)o1 | u | 4.7% | -0.6% | -24.3% | 1.3%
CCc1ccccc1NC(=O)Nc1ccc(F)cc1 | -6.6% | 0.5% | -0.8% | -8.6% | 3.3%
O=C(Nc1ccc(N2CCOCC2)cc1)Nc1ccc(Cl)c(Cl)c1 | 12.6µM* | u | -7.0% | 8.91µM*[quencher] | -1.5%
SMILES | Tau fibril ThT | Tau fibril FP | TexasRed fluor | Tau fluor cs | TRb-SRC2 inh
CCOc1ccccc1NC(=O)N1CCN(C)c2ncccc21 | -10.2% | -3.4% | 0.2% | -22.8% | 4.1%
CCOCCCNC(=O)c1ccc(-n2c(-c3ccccc3)cc3c2CCCC3)cc1 | u | -6.1% | -1.6% | u | -7.1%
N=c1c(-c2nc3ccccc3[nH]2)cc(C(=O)c2cccs2)nn1-c1ccccc1 | -2.3% | -3.9% | 0.0% | -3.9% | -6.3%
Cc1ccccc1C(=O)Nc1ccc(-c2nc3ccc(C(=O)c4ccccc4)cc3[nH]2)cc1 | -4.5% | 28.2µM* | -1.7% | u | -11.3%
C=CCN(c1ccccc1OC)S(=O)(=O)c1cccc(C(=O)OCC(=O)c2c[nH]c3ccccc23)c1 | 5.3% | 15.8µM* | -1.0% | u | 7.5%
CC1=NN(c2ccccc2)C(=O)/C1=C/C=C/c1ccc(N(C)C)cc1 | 2µM* | u | 14.1% | 2.51µM*[quencher] | 23.1%
Cc1ccc(CNc2ccc(O)cc2)cc1 | 3.55µM* | 8.91µM* | 23.0% | u | 28.2µM*
COC(=O)c1c(-c2ccccc2)c(-c2ccccc2)nn(C)c1=O | -8.2% | 0.1% | 0.3% | -5.9% | -0.9%
COc1cc(C2Nc3cccc4cccc(c34)N2)ccc1OC(C)=O | u | -1.9% | -7.9% | u | -8.8%
CC(C)N1CC=C2C(C#N)=C(N)C(C#N)(C#N)[C@H](c3ccoc3)[C@H]2C1 | 20µM* | u | 11.2% | -25.2% | -29.2%
COc1ccc(/C=C\c2onc(C)c2S(=O)(=O)N2CCC(C(=O)Nc3cccc(Cl)c3)CC2)cc1 | 13.6% | 14.1µM* | -1.1% | -19.5% | -4.7%
O=C(/C=C/c1ccc(Cl)c([N+](=O)[O-])c1)Nc1ccc(N2CCCC2)cc1 | 0.891µM* | -4.3% | -1.3% | 17.8µM*[quencher] | -13.8%
CCc1cccc(NC(=O)c2ccc3c(=O)n4nc(Nc5ccccc5OC)sc4nc3c2)c1 | -0.5% | u | -2.8% | 0.4% | 5.2%
CCOc1ccc(C(=O)c2ccc(OC)c(O)c2O)cc1 | 15.8µM* | u | -1.2% | u | 2.3%
Cc1cccc(OCC(=O)N=Nc2c(O)[nH]c3ccc([N+](=O)[O-])cc23)c1 | 3.98µM* | -7.2% | -2.5% | u | 7.4%
COc1ccc(CNC(=O)CC(c2ccc(OC)c(OC)c2)N2Cc3ccccc3C2=O)cc1 (stereo not given) | 0.7% | 1.5% | -1.7% | 0.6% | 1.6%
COc1cc(OC)c(C2CC(=O)N3CN(c4ccc(C)cc4)CSC3=C2C#N)cc1OC (stereo not given) | 28.2µM* | u | 0.6% | -28.3% | 3.2%
N#C/C(=C/c1ccc(N2CCCCC2)o1)c1cccc(F)c1 | 12.6µM* | u | 8.1% | u | -4.8%
